Source: PubChem BioAssay (EPA / NIEHS)
Several values for one entry are separate records, joined by “and”; a condition that tells them apart may be missing. Equal values may be shown once. Records with an inconclusive call do not appear. Some structures have more than one record in an assay (separate samples or runs), and their calls can disagree. Activity calls are given as the source filed them. How the source made its calls: active means hit-call score of the fitted dose curve at least 0.9, where 1 is the maximum; inconclusive means response in the unintended direction; inactive means score below 0.9.

How the values were obtained:
[1] = molecular target: human Sirtuin 1 (SIRT1), SIRT1 (gene 23411) (UniProt Q96EB6); test: NVS_ENZ_hSIRT1: NovaScreen (NVS) Enzymatic Assay for human Sirtuin 1 (SIRT1) (AID 2283219)
Sequence of human Sirtuin 1 (SIRT1), SIRT1 (gene 23411) (Q96EB6 whole entry, looked up): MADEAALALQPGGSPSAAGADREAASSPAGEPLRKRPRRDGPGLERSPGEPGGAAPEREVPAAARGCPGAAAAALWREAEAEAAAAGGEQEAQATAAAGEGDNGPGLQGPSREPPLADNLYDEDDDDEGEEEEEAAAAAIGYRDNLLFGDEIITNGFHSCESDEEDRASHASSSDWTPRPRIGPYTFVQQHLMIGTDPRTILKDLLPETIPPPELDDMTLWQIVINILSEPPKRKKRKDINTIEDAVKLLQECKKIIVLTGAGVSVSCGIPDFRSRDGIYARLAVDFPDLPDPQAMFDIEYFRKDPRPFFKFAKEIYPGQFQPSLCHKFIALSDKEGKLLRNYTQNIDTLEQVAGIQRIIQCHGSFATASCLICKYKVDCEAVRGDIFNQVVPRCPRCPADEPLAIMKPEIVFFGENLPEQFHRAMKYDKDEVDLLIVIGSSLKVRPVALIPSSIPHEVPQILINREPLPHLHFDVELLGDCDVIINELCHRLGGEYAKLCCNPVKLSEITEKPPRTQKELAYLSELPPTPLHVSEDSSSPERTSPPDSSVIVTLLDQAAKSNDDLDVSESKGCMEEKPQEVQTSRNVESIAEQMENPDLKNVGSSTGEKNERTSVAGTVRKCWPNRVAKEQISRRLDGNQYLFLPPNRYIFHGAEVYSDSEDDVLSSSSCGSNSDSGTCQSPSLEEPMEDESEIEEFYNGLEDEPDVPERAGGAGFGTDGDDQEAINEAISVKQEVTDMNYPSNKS
Outline: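 Cell-free recombinant SIRT1 with a fluorescent substrate; substrate and product separated by electrophoretic mobility shift and read by fluorescence intensity, 1 h after dosing. Primary screen at 25 uM in duplicate; hits re-run in concentration-response up to 50 uM, relative to DMSO.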

[2] = molecular target: human Tropomyosin Receptor Kinase A (TRKA), NTRK1 (gene 4914) (UniProt P04629); test: NVS_ENZ_hTrkA: NovaScreen (NVS) Enzymatic Assay for human Tropomyosin Receptor Kinase A (TRKA) (AID 2283224)
Sequence of human Tropomyosin Receptor Kinase A (TRKA), NTRK1 (gene 4914) (P04629 whole entry, looked up): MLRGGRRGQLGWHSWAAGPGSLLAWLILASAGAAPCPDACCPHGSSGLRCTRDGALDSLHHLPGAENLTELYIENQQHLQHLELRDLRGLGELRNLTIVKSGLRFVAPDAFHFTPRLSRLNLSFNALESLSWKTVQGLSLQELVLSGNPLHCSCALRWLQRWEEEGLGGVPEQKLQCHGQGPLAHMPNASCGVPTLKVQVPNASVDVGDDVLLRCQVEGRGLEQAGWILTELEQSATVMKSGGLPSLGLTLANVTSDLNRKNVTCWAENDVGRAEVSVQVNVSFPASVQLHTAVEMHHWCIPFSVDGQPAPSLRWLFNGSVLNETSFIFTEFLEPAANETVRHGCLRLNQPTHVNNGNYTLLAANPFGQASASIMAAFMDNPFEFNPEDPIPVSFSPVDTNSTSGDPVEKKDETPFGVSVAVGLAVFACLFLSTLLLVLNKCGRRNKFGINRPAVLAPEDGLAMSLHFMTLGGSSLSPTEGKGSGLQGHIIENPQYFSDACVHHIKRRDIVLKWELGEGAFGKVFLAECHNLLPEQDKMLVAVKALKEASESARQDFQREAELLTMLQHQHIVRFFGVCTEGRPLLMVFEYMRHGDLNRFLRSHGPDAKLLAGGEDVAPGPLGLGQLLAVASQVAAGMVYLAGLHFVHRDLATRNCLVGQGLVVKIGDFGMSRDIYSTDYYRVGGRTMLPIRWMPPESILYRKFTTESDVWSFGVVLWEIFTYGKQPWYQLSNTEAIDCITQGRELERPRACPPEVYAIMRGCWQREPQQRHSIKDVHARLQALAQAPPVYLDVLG
Outline: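 Compounds were screened at 25 uM in duplicate, then concentration series to a 50 uM top for those meeting threshold (e.g. 30% inhibition). Enzyme was recombinant human TrkA, incubated 1 h. Product formation was quantified by fluorescence after mobility-shift separation.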

[3] = molecular target: human Sirtuin 2 (SIRT2), SIRT2 (gene 22933) (UniProt Q8IXJ6); test: NVS_ENZ_hSIRT2: NovaScreen (NVS) Enzymatic Assay for human Sirtuin 2 (SIRT2) (AID 2283217)
Outline: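 Single-point duplicate screen at 25 uM, then concentration-response (max 50 uM) for chemicals passing threshold. Enzyme activity of recombinant human SIRT2 measured after 1 hr by fluorescence with mobility-shift separation of product; DMSO baseline.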

[4] = test system: guinea pig Leukotriene B4 Receptor (LTB4), gene 100379538; test: NVS_GPCR_gLTB4: NovaScreen (NVS) G Protein-Coupled Receptor Assay for guinea pig Leukotriene B4 Receptor (LTB4) (AID 2283247)
Outline: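 Membranes from guinea pig spleen incubated 2 h with radioligand and compound; bound counts measured by filtration and scintillation. Screened first at 25 uM in duplicate, then actives titrated to a 50 uM top concentration relative to DMSO.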

[5] = molecular target: human Sirtuin 3 (SIRT3), SIRT3 (gene 23410) (UniProt Q9NTG7); test: NVS_ENZ_hSIRT3: NovaScreen (NVS) Enzymatic Assay for human Sirtuin 3 (SIRT3) (AID 2283222)
Sequence of human Sirtuin 3 (SIRT3), SIRT3 (gene 23410) (Q9NTG7 whole entry, looked up): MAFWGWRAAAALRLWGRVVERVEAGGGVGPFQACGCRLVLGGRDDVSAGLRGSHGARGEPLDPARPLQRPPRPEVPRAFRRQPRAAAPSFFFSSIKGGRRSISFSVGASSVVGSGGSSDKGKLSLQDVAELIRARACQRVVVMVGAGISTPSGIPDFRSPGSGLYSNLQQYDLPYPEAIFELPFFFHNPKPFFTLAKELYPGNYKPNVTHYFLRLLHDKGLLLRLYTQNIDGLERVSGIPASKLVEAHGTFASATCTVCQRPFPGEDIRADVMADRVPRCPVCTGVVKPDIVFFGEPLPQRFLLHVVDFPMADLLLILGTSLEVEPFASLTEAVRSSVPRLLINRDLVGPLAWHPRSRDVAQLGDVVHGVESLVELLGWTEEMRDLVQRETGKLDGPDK
Outline: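 Cell-free enzyme assay with recombinant protein and fluorescent substrate, product separated by electrophoretic mobility shift; read 1 hour after dosing. Screened in duplicate at 25 uM, then singleton concentration-response up to 50 uM; loss of signal versus DMSO.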

[6] = molecular target: human SRC Proto-Oncogene, Non-receptor Tyrosine Kinase (SRC), SRC (gene 6714) (UniProt P12931); test: NVS_ENZ_hSRC: NovaScreen (NVS) Enzymatic Assay for human SRC Proto-Oncogene, Non-receptor Tyrosine Kinase (SRC) (AID 2283223)
Outline: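 Compounds passing 30% inhibition at 25 uM (duplicate) were titrated to a top concentration of 50 uM. Enzyme activity read by fluorescence with mobility-shift substrate/product separation after 1 h; DMSO baseline.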

[7] = molecular target: human Vascular Endothelial Growth Factor Receptor 1 (VEGFR1), FLT1 (gene 2321) (UniProt P17948); test: NVS_ENZ_hVEGFR1: NovaScreen (NVS) Enzymatic Assay for human Vascular Endothelial Growth Factor Receptor 1 (VEGFR1) (AID 2283226)
Outline: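 Kinase activity of recombinant human VEGFR1 was read by fluorescence after electrophoretic separation of product from substrate, 1 h post-dosing; initial duplicate single-point testing at 25 uM, followed by concentration-series follow-up, with DMSO as baseline.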

[8] = molecular target: rabbit Imidazoline 2 Central (I2C), CKB (gene 100009085) (UniProt P00567); test: NVS_ENZ_rabI2C: NovaScreen (NVS) Enzymatic Assay for rabbit Imidazoline 2 Central (I2C) (AID 2283228)
Sequence of rabbit Imidazoline 2 Central (I2C), CKB (gene 100009085) (P00567 whole entry, looked up): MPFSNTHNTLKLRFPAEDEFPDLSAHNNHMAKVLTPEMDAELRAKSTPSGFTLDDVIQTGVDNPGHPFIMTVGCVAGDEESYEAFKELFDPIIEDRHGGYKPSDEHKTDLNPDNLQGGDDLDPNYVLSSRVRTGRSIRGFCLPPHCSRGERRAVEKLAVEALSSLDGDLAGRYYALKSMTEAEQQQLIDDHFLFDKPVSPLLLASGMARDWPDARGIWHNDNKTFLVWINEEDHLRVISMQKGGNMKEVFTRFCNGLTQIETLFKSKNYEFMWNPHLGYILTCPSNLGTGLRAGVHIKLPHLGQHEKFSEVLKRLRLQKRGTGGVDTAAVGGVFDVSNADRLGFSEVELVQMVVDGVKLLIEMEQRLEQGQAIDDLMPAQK
Outline: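 Rabbit brain membranes, cell-free; readout by filter-based scintillation counting 1.5 hours after dosing, loss of signal vs DMSO. Initial duplicate test at 25 uM, then concentration-response with 50 uM top concentration.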

[9] = molecular target: human Vascular Endothelial Growth Factor Receptor 3 (VEGFR3), FLT4 (gene 2324) (UniProt P35916); test: NVS_ENZ_hVEGFR3: NovaScreen (NVS) Enzymatic Assay for human Vascular Endothelial Growth Factor Receptor 3 (VEGFR3) (AID 2283229)
Sequence of human Vascular Endothelial Growth Factor Receptor 3 (VEGFR3), FLT4 (gene 2324) (P35916 whole entry, looked up): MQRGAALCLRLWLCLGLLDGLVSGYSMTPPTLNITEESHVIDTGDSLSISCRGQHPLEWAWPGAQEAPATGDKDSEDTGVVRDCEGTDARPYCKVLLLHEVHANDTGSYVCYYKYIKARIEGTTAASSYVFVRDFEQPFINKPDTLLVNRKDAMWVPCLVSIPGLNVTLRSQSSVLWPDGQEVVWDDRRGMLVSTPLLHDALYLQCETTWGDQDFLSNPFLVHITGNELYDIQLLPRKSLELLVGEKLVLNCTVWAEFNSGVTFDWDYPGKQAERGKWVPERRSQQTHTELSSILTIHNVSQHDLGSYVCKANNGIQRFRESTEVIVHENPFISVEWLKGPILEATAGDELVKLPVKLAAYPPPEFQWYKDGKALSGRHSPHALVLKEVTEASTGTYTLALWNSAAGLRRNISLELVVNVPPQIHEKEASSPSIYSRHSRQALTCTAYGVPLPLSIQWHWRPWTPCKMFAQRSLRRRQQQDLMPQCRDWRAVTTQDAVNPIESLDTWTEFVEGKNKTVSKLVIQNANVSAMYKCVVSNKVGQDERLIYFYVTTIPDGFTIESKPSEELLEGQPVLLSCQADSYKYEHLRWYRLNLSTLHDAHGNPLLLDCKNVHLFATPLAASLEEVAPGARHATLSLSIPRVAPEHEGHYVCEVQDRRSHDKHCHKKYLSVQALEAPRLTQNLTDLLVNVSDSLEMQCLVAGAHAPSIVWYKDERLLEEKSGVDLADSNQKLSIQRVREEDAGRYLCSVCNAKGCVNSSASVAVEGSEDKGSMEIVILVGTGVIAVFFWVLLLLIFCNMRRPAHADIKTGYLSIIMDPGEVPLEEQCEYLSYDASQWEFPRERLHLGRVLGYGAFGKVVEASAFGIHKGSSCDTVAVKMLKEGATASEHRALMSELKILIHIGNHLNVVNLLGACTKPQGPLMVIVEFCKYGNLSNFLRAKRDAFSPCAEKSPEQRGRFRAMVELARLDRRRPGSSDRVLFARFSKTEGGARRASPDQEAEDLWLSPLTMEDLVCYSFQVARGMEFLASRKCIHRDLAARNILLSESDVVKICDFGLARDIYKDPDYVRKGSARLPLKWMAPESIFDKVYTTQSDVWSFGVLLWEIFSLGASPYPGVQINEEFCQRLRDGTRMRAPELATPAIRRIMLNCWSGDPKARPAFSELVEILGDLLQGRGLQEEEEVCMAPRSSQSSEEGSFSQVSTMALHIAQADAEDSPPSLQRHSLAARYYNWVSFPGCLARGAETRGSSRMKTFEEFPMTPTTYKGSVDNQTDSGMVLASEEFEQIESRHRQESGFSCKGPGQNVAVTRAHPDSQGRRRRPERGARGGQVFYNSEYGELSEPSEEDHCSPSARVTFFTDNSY
Outline: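 Chemicals first run in duplicate at 25 uM, with actives re-tested in concentration series to a top of 50 uM. Recombinant VEGFR3 activity measured after 1 h via fluorescence with mobility-shift product separation; inhibition fitted relative to DMSO.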

[10] = molecular target: human Vascular Endothelial Growth Factor Receptor 2 (VEGFR2), KDR (gene 3791) (UniProt P35968); test: NVS_ENZ_hVEGFR2: NovaScreen (NVS) Enzymatic Assay for human Vascular Endothelial Growth Factor Receptor 2 (VEGFR2) (AID 2283230)
Sequence of human Vascular Endothelial Growth Factor Receptor 2 (VEGFR2), KDR (gene 3791) (P35968 whole entry, looked up): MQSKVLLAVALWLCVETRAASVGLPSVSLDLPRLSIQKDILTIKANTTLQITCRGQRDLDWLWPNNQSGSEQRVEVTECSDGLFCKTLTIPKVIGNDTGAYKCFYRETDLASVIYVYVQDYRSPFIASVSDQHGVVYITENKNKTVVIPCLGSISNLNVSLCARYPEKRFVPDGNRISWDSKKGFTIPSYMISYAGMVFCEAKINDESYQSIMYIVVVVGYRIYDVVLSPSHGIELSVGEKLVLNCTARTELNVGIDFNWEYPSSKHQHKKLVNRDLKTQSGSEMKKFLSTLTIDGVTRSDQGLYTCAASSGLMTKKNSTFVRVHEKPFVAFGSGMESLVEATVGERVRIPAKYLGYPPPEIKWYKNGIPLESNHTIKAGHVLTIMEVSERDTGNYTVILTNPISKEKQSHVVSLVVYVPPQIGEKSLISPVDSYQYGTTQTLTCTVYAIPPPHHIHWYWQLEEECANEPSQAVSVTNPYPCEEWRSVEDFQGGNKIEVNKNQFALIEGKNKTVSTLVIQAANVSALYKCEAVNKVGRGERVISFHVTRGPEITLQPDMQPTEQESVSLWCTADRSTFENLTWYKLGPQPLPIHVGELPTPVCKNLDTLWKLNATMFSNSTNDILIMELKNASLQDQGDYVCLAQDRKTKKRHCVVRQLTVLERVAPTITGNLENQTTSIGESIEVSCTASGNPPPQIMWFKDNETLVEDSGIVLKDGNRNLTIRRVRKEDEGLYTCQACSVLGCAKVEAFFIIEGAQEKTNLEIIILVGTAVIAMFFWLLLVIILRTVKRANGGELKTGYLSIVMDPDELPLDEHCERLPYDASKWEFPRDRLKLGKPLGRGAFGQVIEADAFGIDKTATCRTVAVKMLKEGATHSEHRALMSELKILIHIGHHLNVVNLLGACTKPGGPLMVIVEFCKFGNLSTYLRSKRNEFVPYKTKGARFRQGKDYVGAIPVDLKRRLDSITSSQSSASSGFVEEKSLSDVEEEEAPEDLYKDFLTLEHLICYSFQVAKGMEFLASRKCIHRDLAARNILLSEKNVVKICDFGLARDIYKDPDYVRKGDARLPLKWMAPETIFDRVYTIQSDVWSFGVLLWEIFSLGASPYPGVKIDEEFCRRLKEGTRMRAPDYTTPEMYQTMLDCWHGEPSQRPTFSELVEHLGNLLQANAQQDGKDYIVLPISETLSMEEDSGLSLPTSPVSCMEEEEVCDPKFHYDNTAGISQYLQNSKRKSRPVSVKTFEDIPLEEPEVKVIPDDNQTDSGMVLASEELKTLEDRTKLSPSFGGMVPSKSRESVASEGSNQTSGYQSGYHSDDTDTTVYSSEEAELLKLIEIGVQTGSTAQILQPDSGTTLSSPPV
Outline: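 Cell-free recombinant VEGFR2 kinase, fluorescent substrate with electrophoretic mobility-shift separation; read 1 h after dosing. Screened at 25 uM in duplicate, hits to concentration-response up to 50 uM; loss-of-signal versus DMSO.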

[11] = molecular target: sheep Cyclooxygenase-2 (Cox2), PTGS2 (gene 443460) (UniProt P79208); test: NVS_ENZ_oCOX2: NovaScreen (NVS) Enzymatic Assay for sheep Cyclooxygenase-2 (Cox2) (AID 2283231)
Outline: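 Compounds were first run at 25 uM in duplicate against tissue-extracted ovine COX-2; those passing a preset inhibition threshold went to singleton concentration-response testing with a 50 uM maximum. Read-out: absorbance at 0.66 hour.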

[12] = molecular target: rat Catechol-O-Methyl Transferase (COMT), Comt (gene 24267) (UniProt P22734); test: NVS_ENZ_rCOMT: NovaScreen (NVS) Enzymatic Assay for rat Catechol-O-Methyl Transferase (COMT) (AID 2283235)
Outline: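 Rat dorsal striatum extract served as COMT source; product quantified by HPLC/spectrophotometry, read at 0 h after dosing. Primary single-concentration screen at 25 uM, followed by concentration series to a 50 uM maximum.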

[13] = molecular target: sheep Cyclooxygenase-1 (Cox1), PTGS1 (gene 443551) (UniProt P05979); test: NVS_ENZ_oCOX1: NovaScreen (NVS) Enzymatic Assay for sheep Cyclooxygenase-1 (Cox1) (AID 2283239);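 further: actives reduce cyclooxygenase activity so potencies are for inhibitors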
Outline: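 Cell-free colorimetric assay of enzyme activity in a native extract of ovine seminal vesicles. Absorbance was read 0.66 hour after compound addition. Loss of signal relative to the DMSO negative control was scored, with actives from the 25 uM duplicate primary screen retested in concentration series.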

[14] = molecular target: human Serotonin, 5-Hydroxytryptamine Receptor 2A (5HT2A), HTR2A (gene 3356) (UniProt P28223); test: NVS_GPCR_h5HT2A: NovaScreen (NVS) G Protein-Coupled Receptor Assay for human Serotonin, 5-Hydroxytryptamine Receptor 2A (5HT2A) (AID 2283249)
Outline: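 Radioligand displacement on human cortex tissue extract, counted by filtration and scintillation 1.5 h post-dosing. Initial single-concentration screen at 25 uM in duplicate, concentration series in follow-up; DMSO as baseline.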

[15] = molecular target: Adenosine receptor A1 (Bos taurus) (UniProt P28190); test: NVS_GPCR_bAdoR_NonSelective: NovaScreen (NVS) G Protein-Coupled Receptor Assay for bovine Adenosine Receptor (AdoR), Non-selective Binding (AID 2283244)
Outline: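 Cell-free binding with membranes from bovine striatum: radioligand displaced by test chemical, read after 1 h by filtration and scintillation. Single-point 25 uM duplicate primary, 50 uM top concentration in follow-up curves, DMSO baseline.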

[16] = molecular target: rat Constitutive Nitric Oxide Synthase (CNOS), Nos1 (gene 24598) (UniProt P29476); test: NVS_ENZ_rCNOS: NovaScreen (NVS) Enzymatic Assay for rat Constitutive Nitric Oxide Synthase (CNOS) (AID 2283236)
Outline: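 Single 25 uM duplicate screen, then concentration series to 50 uM for chemicals meeting threshold. Rat brain membrane-derived CNOS activity detected radiometrically by filtration and scintillation counting, 1 h after compound addition; DMSO as baseline.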

[17] = test system: bovine Histamine 1 Receptor (H1), gene 281231; test: NVS_GPCR_bH1: NovaScreen (NVS) G Protein-Coupled Receptor Assay for bovine Histamine 1 Receptor (H1) (AID 2283246)
Outline: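 Hits from a 25 uM duplicate primary screen were retested in concentration series (top 50 uM); binding measured as scintillation-counted displacement of radioligand from bovine cerebellar membranes after 1 h, normalised to DMSO.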

CC(C)CCCCCCc1ccc(O)cc1
outcome [1]: inactive
outcome [2]: inactive

CC1(C)C(C=C(Cl)Cl)C1C(=O)OCc1cccc(Oc2ccccc2)c1 (centres undefined)
outcome [3]: inactive

CCOC(=O)NCCOc1ccc(Oc2ccccc2)cc1
outcome [4]: inactive

Cc1nn(C)c(Oc2ccccc2)c1C=NOCc1ccc(C(=O)OC(C)(C)C)cc1
AC50 [3]: 6.6 µM (active)

S=C(S)NCCNC(=S)S.[Mn+2].[S-]C([S-])=NCCN=C([S-])[S-].[Zn+2]
AC50 [3]: 4.58 µM (active)
outcome [3]: inactive
AC50 [1]: 3.63 µM (active) and 4.01 µM (active) and 3.03 µM (active)
AC50 [5]: 25 µM (active)
outcome [5]: inactive
AC50 [6]: 1.47 µM (active)
AC50 [2]: 22.1 µM (active)
AC50 [7]: 7.01 µM (active)
outcome [7]: inactive
AC50 [8]: 1.34 µM (active)
outcome [8]: inactive
AC50 [9]: 2.42 µM (active) and 1.31 µM (active)
AC50 [10]: 4.23 µM (active) and 3.35 µM (active)
AC50 [11]: 12.5 µM (active)
AC50 [12]: 21.1 µM (active)
outcome [13]: inactive
outcome [14]: inactive

Oc1ccc(C(c2ccc(O)cc2)C(Cl)(Cl)Cl)cc1
AC50 [3]: 17 µM (active)
AC50 [5]: 19.4 µM (active)
AC50 [2]: 15 µM (active)

O=C(c1ccc(O)cc1O)c1ccc(O)cc1O
AC50 [6]: 15 µM (active)
AC50 [2]: 25 µM (active)
AC50 [7]: 25 µM (active)
AC50 [10]: 14.6 µM (active)
AC50 [15]: 3.39 µM (active)

CCCCC(CC)COC(=O)c1ccccc1C(=O)O (centres undefined)
outcome [16]: inactive

C=CCOC(Cn1ccnc1)c1ccc(Cl)cc1Cl (centres undefined)
AC50 [3]: 15.1 µM (active)
AC50 [8]: 25 µM (active)

CC(=O)[C@H]1CC[C@H]2[C@@H]3CCC4=CC(=O)CC[C@]4(C)[C@H]3CC[C@]12C
AC50 [13]: 17.7 µM (active)

CC(=O)S[C@@H]1CC2=CC(=O)CC[C@]2(C)[C@H]2CC[C@@]3(C)[C@@H](CC[C@@]34CCC(=O)O4)[C@H]12
outcome [17]: inactive

C[C@]12CC[C@@H]3c4ccc(O)cc4C[C@@H](CCCCCCCCCS(=O)CCCC(F)(F)C(F)(F)F)[C@H]3[C@@H]1CC[C@@H]2O (some centres undefined)
outcome [14]: inactive

COC(=O)c1ccc(CNS(C)(=O)=O)cc1S(=O)(=O)NC(=O)Nc1nc(OC)cc(OC)n1
AC50 [16]: 7.99 µM (active)

O=C(O)C1(C(=O)Nc2ccc(Cl)cc2Cl)CC1
AC50 [9]: 14.9 µM (active)
outcome [10]: inactive
